PubChem BioAssay AID651813 (National Center for Advancing Translational Sciences (NCATS), 2012)
Among all 2,100 compounds or so, about 1,100 (52%) were called active. Roughly 27% stayed inconclusive and do not appear here. So high a share suggests a set chosen from earlier hits. The list shows a part of the results. Unmarked numbers belong to inactive results. Calls follow the shape of the dose curve; as a rule, active = well fitted inhibition curve with a large enough effect; inconclusive = small, poorly fitted or top-dose-only effect; inactive = no such curve, though single readings can be large or run the other way.

The compounds below were run against DNA dC->dU-editing enzyme APOBEC-3G (Homo sapiens) (UniProt Q9HC16) (assay: qHTS for inhibitors of Vif-A3G interactions: Cherry picks counterscreen). Settings: HeLa A3G-eYFP + Vif (tagged APOBEC3G with the HIV-1 protein that degrades it), eYFP fluorescence, 24 h.
Chain of DNA dC->dU-editing enzyme APOBEC-3G (Homo sapiens) (Q9HC16 whole entry, looked up): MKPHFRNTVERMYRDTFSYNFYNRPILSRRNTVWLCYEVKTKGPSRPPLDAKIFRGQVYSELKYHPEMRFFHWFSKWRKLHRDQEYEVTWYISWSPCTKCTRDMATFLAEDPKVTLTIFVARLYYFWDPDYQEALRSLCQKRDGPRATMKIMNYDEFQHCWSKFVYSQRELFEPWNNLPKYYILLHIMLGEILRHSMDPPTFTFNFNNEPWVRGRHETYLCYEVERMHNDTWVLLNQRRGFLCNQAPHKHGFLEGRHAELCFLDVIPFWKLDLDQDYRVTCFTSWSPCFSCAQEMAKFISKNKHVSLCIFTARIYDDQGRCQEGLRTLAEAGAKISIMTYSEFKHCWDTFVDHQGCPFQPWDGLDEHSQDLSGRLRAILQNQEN
In short: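 Readout is eYFP fluorescence (488 nm excitation, 500-530 nm emission) measured on Acumen Explorer after 24 h compound exposure, several concentrations, at 37 deg C. Cells: HeLa stably co-expressing Vif and C-terminally eYFP-tagged A3G; MG132 positive control.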
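Also: hits raise yellow fluorescence by blocking Vif-driven A3G-eYFP degradation; nearly all actives have a fitted effect of over 70% in size.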
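For max response in this document: max response given as percent of control signal.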
Potency is read from the fitted curve at half-maximal effect.

Structure (SMILES)	Potency	max response
COc1ccccc1NC(=O)c1oc2ccccc2c1NC(=O)c1cccc(OC)c1OC	5.8 µM (active)	–
C/C(=N/NC(N)=S)c1ccc(Br)s1	–	13.4%
COc1ccc(S(=O)(=O)NCc2ccccn2)cc1NC(=O)c1ccccc1	15.8 µM (active)	–
O=c1[nH]c2ccccc2nc1/C=C(\O)c1cccs1	4.61 µM (active)	–
O=[N+]([O-])c1ccccc1C=NNC(=S)NN=Cc1ccccc1[N+](=O)[O-]	8.86 µM (active)	–
COc1ccc(-c2nc3c4ccccc4ccn3c2Cc2ccsc2)cc1OC	–	-1.53%
O=c1oc2c3c4c(cc2c(C(F)(F)F)c1CCN1CCOCC1)CCCN4CCC3	2.31 µM (active)	–
O=C(Nc1nc(-c2ccccn2)cs1)C1CCCC1	–	-16.3%
O=C(Nc1nc2ccccc2s1)c1ccc([N+](=O)[O-])o1	–	-24.2%
CN(C)c1ccc(/C=C/c2ccnc3ccc(N)cc23)cc1	18.4 µM (active)	–
COc1cc2c3nnc(-c4ccc(F)cc4)c-3cn(Cc3ccccc3F)c2cc1OC	20.6 µM (active)	–
CCOC(=O)N1C/C(=C\c2ccccc2)C(=O)/C(=C/c2ccccc2)C1	8.86 µM (active)	–
O=C1c2cccc3c(N4CCCCC4)ccc(c23)C(=O)N1c1ccc(O)cc1	–	54.2%
COc1ccc(C(=O)N/N=C/c2cc(Br)ccc2O)cc1OC	–	-1.25%
CCCCCCc1cc2cc(-c3nnc(-c4ccccc4O)o3)c(=O)oc2cc1O	–	54.5%
COc1cccc(C2=CC(c3cccs3)n3nnnc3N2)c1 (centres undefined)	2.8 µM (active)	–
CC(C)NC(=S)N/N=C1\CCCCc2ccccc21	–	-0.219%
Nc1c(N(CCC2=CCCCC2)C(=O)c2ccc([N+](=O)[O-])o2)c(=O)[nH]c(=O)n1Cc1ccccc1	13 µM (active)	–
C/C(CCC(C)C)=N\NC(=S)NCc1ccccc1	–	-18.4%
COc1cc(/C=C2\SC(=Nc3cccnc3)NC2=O)cc(OC)c1OC	–	-29.3%
COc1cc(C(=O)Nc2ccc3c(c2)ncn3C)cc(OC)c1OC	7.04 µM (active)	–
CC(=O)Nc1ccc(C2=CC(=O)C[C@H](c3ccc(Cl)cc3)C2)cc1	18.4 µM (active)	–
CC[n+]1cc(C)ccc1/C=C/c1ccc(N(C)C)cc1	17.7 µM (active)	–

Structure (SMILES)	Potency	max response
COc1ccccc1-c1nnc2sc(-c3cc4ccccc4o3)nn12	1.98 µM (active)	–
COc1ccc(Nc2nc3cc(C)ccc3cc2C#N)c(OC)c1	1.58 µM (active)	–
COc1cc2nc(SCC(=O)NCc3ccco3)n(Cc3ccc(Cl)cc3)c(=O)c2cc1OC	–	-29.6%
CCn1c(O)c(/C=N/N=C/c2ccc(OC)cc2)c2cc(C3=NNC(=O)CC3)ccc21	13 µM (active)	–
CC(=O)Nc1ccc(-c2ccnc3c2CC(C(=O)NCc2ccccc2)O3)cc1 (centres undefined)	0.444 µM (active)	–
Nc1nc(SCc2ccc(Cl)cc2Cl)nc2nc3c(cc12)CCCC3	23.1 µM (active)	–
Cc1ccc2nc(NS(=O)(=O)c3ccc(Cl)cc3)c(Nc3ccc(C(=O)O)cc3)nc2c1	–	2.4%
COc1ccc(NC(=O)C2Cc3c(-c4cccc(NC(C)=O)c4)ccnc3O2)cn1 (centres undefined)	14 µM (active)	–
COc1ccc(OC)c(NC(=O)c2cc(-c3cc(C)cc(C)c3O)n[nH]2)c1	–	-1.73%
CC[n+]1c(/C=C/Nc2ccccc2)oc2ccccc21	9.2 µM (active)	–
COC(=O)C1C2CC3c4[nH]c5cc(OC)ccc5c4CCN3CC2CC(OC(=O)CC(C)=O)C1OC (centres undefined)	20.6 µM (active)	–
COc1cc(CNCCSc2nnnn2C)ccc1OCc1c(F)cccc1Cl	–	28.9%
CCCN1C(=O)S/C(=C\c2ccc(N3CCOCC3)o2)C1=O	2.23 µM (active)	–
COc1cc(C2c3cc4c(cc3OC(C)(N3CCCC3)C2C)OCO4)cc(OC)c1OC (centres undefined)	0.994 µM (active)	–
Cn1nnc2c[n+](CC(=O)c3ccc(Cl)cc3)cc(Br)c21	19.8 µM (active)	–
CC1(C(=O)NCc2ccccc2)Cc2c(-c3ccc(C(N)=O)cc3)ccnc2O1 (centres undefined)	6.27 µM (active)	–
CCCn1c(SCC(=O)Nc2ccccc2OC)nnc1-c1ccco1	17.7 µM (active)	–
Cn1cccc1/C=C1\SC(=Nc2cccc(O)c2)NC1=O	11.2 µM (active)	–
COc1ccc(NC(=O)CSc2ccc3c4c(cccc24)C(=O)c2ccccc2-3)cc1	14.6 µM (active)	–
CCN(Cc1ccccc1)c1ccc(/C=C/c2nccc3ccccc23)cc1	13 µM (active)	–
O=[N+]([O-])c1ccc(/C=N/Nc2ccc3ccccc3c2)o1	4.98 µM (active)	–
CC1=C(C(=O)Nc2cccc(F)c2)C(c2ccsc2)C2=C(CC(C)(C)CC2=O)N1 (centres undefined)	1.98 µM (active)	–
Cc1c(CCCl)c(Cl)n2c(nc3ccccc32)c1C#N	9.94 µM (active)	–

Structure (SMILES)	Potency	max response
COc1c(-c2ccc(O)c(O)c2)oc2cc(O)cc(O)c2c1=O	7.9 µM (active)	–
C[n+]1cc(C(=O)N2CCCCC2)ccc1/C=C/c1c[nH]c2ccccc12	17.7 µM (active)	–
CCCC(=O)NC(c1ccc(OC)cc1)c1ccc2cccnc2c1O (centres undefined)	–	-9.5%
CCOC(=O)c1ccc(NC(=S)NC(=O)C2CCCC2)cc1	–	-2.63%
COC(=O)Cn1c(C)c(/C=C/c2cc[n+](C)cc2)c2ccccc21	9.2 µM (active)	–
COc1ccc(/C=C(/C(=O)c2cccs2)N2C=CC=CC2=C(C#N)C#N)cc1	15.8 µM (active)	–
CSc1nc(Sc2ccccc2Cl)c2ccccc2n1	–	-6.36%
COc1cccc(-c2ccc3c(N)c(C(=O)c4ccc(Br)cc4)sc3n2)c1	20.6 µM (active)	–
COc1cccc(Cn2c(-c3nonc3N)nc3ccccc32)c1	1.25 µM (active)	–
CCN(CC)c1ccc(/C=N/NC(=O)c2ccco2)cc1	8.86 µM (active)	–
CCC(C)n1c(NC(=O)c2ccccc2)c(C#N)c2nc3ccccc3nc21 (centres undefined)	18.4 µM (active)	–
COc1ccc(NC(=O)c2cccc3ccccc23)cc1	15.8 µM (active)	–
Cc1ccc(/C=N/NC(=O)C2COc3ccccc3O2)s1 (centres undefined)	7.9 µM (active)	–
CC(=O)Nc1sc2c(c1-c1nc3ccccc3s1)CCN(C(C)C)C2	18.4 µM (active)	–
COc1ccccc1CNC(=O)c1ccc2nc3[nH]c4ccccc4c3nc2c1	–	6.47%
CCOc1ccc(S(=O)(=O)NCc2ccccn2)cc1NC(=O)c1ccccc1	3.96 µM (active)	–
CCOC(=O)CCSc1nc(C)cc(C(F)(F)F)c1C#N	12.5 µM (active)	–
O=C(N/N=C/c1cccc2ccccc12)c1cc2ccccc2o1	9.94 µM (active)	–
O=C(COc1ccc(C(=O)c2ccccc2)cc1)NCc1ccc(F)cc1	2.5 µM (active)	–
COc1ccc(Cn2c(=O)cc(N)n(-c3ccccc3C)c2=O)cc1	11.2 µM (active)	–
Nc1c(C(=O)N/N=C/c2cccnc2)oc2nc(-c3ccccc3)cc(-c3ccco3)c12	8.2 µM (active)	–
CN(C)c1ccc(/C=C2\C(=N)N3N=C(CC(=O)N4CCCCC4)SC3=NC2=O)cc1	4.61 µM (active)	–
CN(C)c1ccc(/C=C/c2nccc3ccccc23)cc1	13 µM (active)	–

Structure (SMILES)	Potency	max response
COC(=O)c1c(-c2ccccc2Cl)noc1/C=C/N(C)C	–	16.3%
N#Cc1c(-c2ccc(F)cc2)c(-c2ccc(F)cc2)nn(CCO)c1=O	7.04 µM (active)	–
COc1ccc(Cl)cc1NC(=O)CN(C)CC(=O)Nc1ccccc1N1CCOCC1	1.58 µM (active)	–
COc1ccccc1C(=O)N1CCN(c2cccc(Cl)c2)CC1	1.4 µM (active)	–
Cc1cccc(N2CCN(C(=O)c3ccncc3)CC2)c1C	12.5 µM (active)	–
COc1ccc2c(c1)/C(=C/c1cc(OC)c(OC)c(OC)c1)C(=O)N2	3.53 µM (active)	–
Cc1ccc(Cl)cc1NC(=O)Nc1cn(CC(C)C)c(=O)c2ccccc12	–	10.5%
CCOC(=O)c1c(C)sc(-c2c(-c3ccccc3)[nH]c3[nH]c(=O)[nH]c(=O)c23)c1O	18.4 µM (active)	–
O=C(NC(=S)Nc1c(Cl)cc(Cl)cc1Cl)c1ccccc1	–	6.93%
CCN(CC)c1ccc(/C=N/N=C(N)N)c(O)c1	5.59 µM (active)	–
CCOC(=O)N1CCN(c2c(NCc3ccc(F)cc3)c(=O)c2=O)CC1	14 µM (active)	–
Cc1ccc2ccc3c(c2n1)NS(=O)(=O)c1ccc(C(F)(F)F)cc1-3	11.6 µM (active)	–
O=C1CC(c2cc(Br)ccc2F)c2cc3c(cc2N1)CCC3 (centres undefined)	1.4 µM (active)	–
COc1ccc(OC)c(NC(=O)Cn2cnc3onc(-c4ccc(Cl)cc4)c3c2=O)c1	–	9.98%
CN1C2CCC1/C(=C/c1cccn1C)C(=O)/C2=C\c1cccn1C	8.2 µM (active)	–
Cc1cc(C)nc(NC(=S)Nc2cccc(Cl)c2Cl)c1	–	1.24%
CC(C)n1cc(NC(=O)c2cc(-c3ccccc3)on2)cn1	5.59 µM (active)	–
N#Cc1c(-c2ccccc2)c(-c2ccccc2)nn(CC(=O)NNC(=O)Nc2ccccc2)c1=O	1.98 µM (active)	–
CC(=O)c1cc(NC(=O)c2ccc(C)cc2)c(=O)oc1/C=C/N(C)C	14.6 µM (active)	–
Cc1ccc(NC(=O)c2ccc([N+](=O)[O-])s2)cc1S(=O)(=O)N1CCOCC1	–	-5.77%
